Screening data from PubChem BioAssay.
Pol kappa inh = qHTS for Inhibitors of Polymerase Kappa | purified Pol kappa, fluorescent DNA synthesis assay, 10 min | DNA polymerase kappa (Homo sapiens), Q9UBT6 | Potency, µM (doses to about 107 µM), for the others: at the highest dose activity, negative = inhibition, hits mostly inhibitors | actives 0.53% (n = 400,000) | AID 588579, 2011; further: on the % scale 0 is the no-effect control and ±100 the full control effect
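10 nM Pol kappa preincubated 15 min at room temperature with compounds, then reaction started with substrate at 50 nM final. Fluorescence read kinetically at 0 and 10 min; buffer-only wells served as negative control.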
Pol iota inh = qHTS for Inhibitors of Polymerase Iota; DNA polymerase iota (Homo sapiens), Q9UNA4; Pol iota fluorescent replication assay, 10 min; Potency, µM (titrated, usually from 115 µM), without a hit: at the highest dose activity, negative = inhibition, hits mostly inhibitors; actives 1% (n = 390,000)
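Fluorescent replication assay read twice, at 0 min and 10 min after adding 50 nM (final) substrate. Enzyme (10 nM) and compounds were first incubated 15 min at room temperature; enzyme-free buffer wells were negative controls.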
WRN helicase inh = qHTS for Inhibitors of WRN Helicase | Potency, µM (top dose mostly 114 µM), inactives show top-dose activity change, negative = inhibition, most hits filed as inhibitors | actives 0.46% (n = 360,000) | Bifunctional 3'-5' exonuclease/ATP-dependent helicase WRN (Homo sapiens), Q14191 | AID 651768, 2012 | WRN helicase unwinding, fluorescent forked duplex, kinetic; further: on the % scale 0 is the no-effect control and ±100 the full control effect; nearly all actives have a fitted effect of over 55% in size
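WRN at 20 nM final preincubated with compound 15 min at room temperature; reaction started with 100 nM fluorophore/quencher forked duplex oligonucleotide and 2 mM ATP final. Unwinding followed kinetically by red fluorescence (ex 525, em 598 nm).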
FEN1 inhibitor = qHTS Assay for the Inhibitors of Human Flap endonuclease 1 (FEN1); P39748; Potency, µM (doses to about 114 µM), for the others: top-dose activity change, negative = inhibition, hits mostly inhibitors; actives 0.35% (n = 390,000); AID 588795, 2011; Recombinant FEN1 flap cleavage, fluorescence, 15 min; further: on the % scale 0 is the no-effect control and ±100 the full control effect; nearly all actives have a fitted effect of over 65% in size
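Steps: FEN1 (10 nM) dispensed; compound added by pin tool; 15 min at room temperature; substrate added to 50 nM final; reads at 0 min and 15 min; data normalized and fitted (four-parameter Hill).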
Pol eta inh = qHTS for Inhibitors of Polymerase Eta; DNA polymerase eta (Homo sapiens), Q9Y253; recombinant Pol eta, fluorescent DNA replication assay; Potency, µM (titrated, usually from 114 µM), for inactives: at the highest dose activity change, negative = inhibition, usual class: inhibitors; actives 1.2% (n = 390,000); further: on the % scale 0 is the no-effect control and ±100 the full control effect
Target sequence (Q9Y253 whole entry, looked up): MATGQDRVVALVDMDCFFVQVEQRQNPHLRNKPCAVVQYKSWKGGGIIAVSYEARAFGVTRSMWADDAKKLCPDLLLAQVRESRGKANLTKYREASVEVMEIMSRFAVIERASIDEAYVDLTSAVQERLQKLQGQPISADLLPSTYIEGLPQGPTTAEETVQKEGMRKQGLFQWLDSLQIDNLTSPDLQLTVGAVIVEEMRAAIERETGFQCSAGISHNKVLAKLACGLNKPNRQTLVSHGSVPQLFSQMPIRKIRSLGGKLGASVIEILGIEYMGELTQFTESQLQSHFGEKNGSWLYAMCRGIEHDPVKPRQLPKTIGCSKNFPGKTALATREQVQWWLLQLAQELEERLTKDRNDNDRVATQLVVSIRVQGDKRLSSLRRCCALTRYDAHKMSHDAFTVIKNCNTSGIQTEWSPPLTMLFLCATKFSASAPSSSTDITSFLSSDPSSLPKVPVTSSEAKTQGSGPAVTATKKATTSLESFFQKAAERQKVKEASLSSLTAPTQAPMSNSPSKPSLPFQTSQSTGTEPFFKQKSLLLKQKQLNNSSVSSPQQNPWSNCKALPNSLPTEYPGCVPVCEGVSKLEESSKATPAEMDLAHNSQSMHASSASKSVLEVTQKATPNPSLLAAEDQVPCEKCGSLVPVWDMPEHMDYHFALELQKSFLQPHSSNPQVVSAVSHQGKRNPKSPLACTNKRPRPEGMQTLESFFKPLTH
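Pol eta at 10 nM preincubated with compounds 15 min at room temperature; reaction started with fluorescent substrate (50 nM final) and read kinetically at 0 and 10 min.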
POLB inh = qHTS Assay for Inhibitors of DNA Polymerase Beta; Pol beta primer extension/strand displacement, fluorescence kinetic; actives 1.3% (n = 340,000); Potency, µM (doses to about 114 µM), for the others: at the highest dose activity change, negative = inhibition, hits mostly inhibitors; further: on the % scale 0 is the no-effect control and ±100 the full control effect
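Pol beta (10 nM) and compounds were preincubated 15 min at room temperature, then 50 nM substrate (final) started primer extension/strand displacement. Reads were taken at 0 and 10 min; concentration-response data were fitted to a four-parameter Hill equation.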
Starred values were filed as active, the others as inactive; i = inactive; ? = inconclusive; / = no result given; ! = not confirmed by another sample; [ ] = dose if it differs, or a comment. Sampled rows, rich in hits. Any-hit rate of the full collection: about 2.4%. The call rests on the fitted dose curve; in most records, active means well fitted curve in the direction sought with a large enough effect; inconclusive means small, poorly fitted or top-dose-only effect, or another doubt; inactive means no such curve, though single readings can be large; an effect the other way counts as inactive or inconclusive. Potency means the concentration at half of the fitted maximal effect.

SMILES | Pol kappa inh | Pol iota inh | WRN helicase inh | FEN1 inhibitor | Pol eta inh | POLB inh
Cc1cc(-c2nnc(SCC(=O)c3ccc4c(c3)OCCO4)o2)no1 | -7% | 54% | 1% | -5% | -13% | 40µM*
Cc1cccc(C)c1NC(=O)CN1C(=O)S/C(=C\c2cccn2C)C1=O | -18% | 0% | -9% | -1% | 0% | 29%
CN(C(=S)NC(=O)c1ccc(Cl)cc1)C1CCCCC1 | -43% | ? | -28% | 5% | ? | 11µM*
O=C(CSc1nnc(CCc2nc3ccccc3[nH]2)n1-c1ccccc1)NCc1ccco1 | -7% | 11% | -12% | -10% | 5% | 6%
COc1ccc2cc(N3CCCC3=O)ccc2c1 | -17% | 79% | -1% | 3% | -14% | /
CN(C)CC(C(=O)c1ccccc1)c1ccccc1 (centres undefined) | -1% | 32µM* | ? | -1% | -15% | 2%
COC(=O)C(N)Cc1ccc(O)c(O)c1 (centres undefined) | 89µM* | ? | -9% | -1% | 6% | -18%
CC(=O)N(c1ccc2oc(=O)sc2c1)S(=O)(=O)c1cccs1 | 5% | ? | -15% | -3% | -6% | 28%
COc1ccccc1OCC(O)Cn1c(=N)n(CCN2CCCCC2)c2ccccc21 (centres undefined) | -14% | 6% | 2% | -8% | -7% | -2%
CC(=O)N1CCOc2ccc(S(=O)(=O)NCCc3ccc(S(N)(=O)=O)cc3)cc21 | -17% | -1% | -3% | 16% | 0% | -13%
Cc1cc(C)c(S(=O)(=O)/N=C2\C=C(NS(=O)(=O)c3ccccc3)C(=O)c3ccccc32)c(C)c1 | 1% | ? | -9% | 4% | -24% | 27%
COC1=C/C(=C/c2c(N)n3c(nc2=O)sc2cc(S(C)(=O)=O)ccc23)C=CC1=O | -32% | ? | -2%[11.6 µM] | -24% | 28µM* | -1%
CCOC(=O)C1C(=O)C=C(/C=C/c2ccc(N(C)C)cc2)CC1c1ccccc1 (centres undefined) | -10% | ? | 50µM* | -5% | -29% | 1%
O=c1c2c(nc3cc(-c4ccccc4Cl)[nH]n13)CCS2 | -16% | -8% | -12% | -19% | 0% | 35µM*
Cc1cc(NC(=O)c2cc(-c3cccs3)on2)no1 | -4% | -2%[58.9 µM] | -8% | -3% | 3% | 38%
COc1cc(N)c(N)cc1OC | -21% | 22µM* | / | ? | / | /
CCc1ccc(-c2csc(NC(=O)C3CC(=O)N(c4ccc5c(c4)OCCO5)C3)n2)cc1 (centres undefined) | -29% | 89µM* | -28% | ? | -18% | ?
CC(C)Cn1c(N)c(C(=O)COC(=O)c2cc(-c3ccccc3)nc3ccccc23)c(=O)n(C)c1=O | 5% | 24% | 7% | 11% | -17% | 22%
C=C(NC(=O)C(=C)NC(=O)c1csc(C2=NC3c4csc(n4)C4NC(=O)c5csc(n5)C(C(C)(O)C(C)O)NC(=O)C5CSC(=N5)C(=CC)NC(=O)C(C(C)O)NC(=O)c5csc(n5)C3(CC2)NC(=O)C(C)NC(=O)C(=C)NC(=O)C(C)NC(=O)C(C(C)CC)NC2C=Cc3c(C(C)O)cc(nc3C2O)C(=O)OC4C)n1)C(N)=O (centres undefined) | -12%[60.1 µM] | / | / | / | / | /
O=c1[nH]c(/C=C\c2cccc(O)c2)nc(O)c1[N+](=O)[O-] | -4% | ? | -12% | 10% | -18% | -25%
CC(C)(C)NC(=O)NC(=O)COC(=O)c1cccc(OC(F)F)c1 | -1% | 3% | 6% | 4% | -3% | -23%
O=C1N/C(=N/NC(=O)c2cccc3ccccc23)S/C1=C\c1ccccc1OCc1ccccc1 | 50µM* | 28µM* | 56µM* | ? | 22µM* | 50µM*
O=C(O)c1ccc2c(=O)n3c(nc2c1)/C(=C/c1ccc(C(F)(F)F)cc1)CC3 | 4% | 79µM* | -9% | ? | ? | 5%
Cc1cccc(-n2ccnc2SCC(=O)Nc2nnc(C)s2)c1 | -18% | -7% | -4% | 13% | -7% | 20%
O=C(CCCN1C(=O)/C(=C/c2ccccc2Cl)SC1=S)NCCCN1CCOCC1 | -3% | ? | 89µM* | -7% | -1% | 3%
SMILES | Pol kappa inh | Pol iota inh | WRN helicase inh | FEN1 inhibitor | Pol eta inh | POLB inh
CCCCOC(=O)Nc1ccc(C(=O)OC)cc1 | 0% | -8% | 2% | -3% | -15% | -4%
O=C(COc1cccc2cccnc12)N/N=C/c1ccccc1O | -14% | 4% | ? | 1% | -17% | 32µM*
Cc1ccc(C(=O)Nc2cc(-c3nc4ncccc4o3)ccc2C)c(C)c1 | 1% | 12% | / | 15% | 79µM* | 4%
O=C(/C=C/c1ccccc1)c1ccc2ccccc2c1 | -12% | 22µM* | -11%[11.6 µM] | 3% | -17% | /
Cn1ncc2c(NCCO)nc(Cl)nc21 | -12% | 98% | -18% | 10% | -24% | /
N#Cc1cccc(NC(=O)CSc2sc3c(O)cc(=O)[nH]c3c2C#N)c1 | ? | ? | ? | ? | 50µM* | ?
CC[C@]12c3[nH]c4cc(-c5ccco5)ccc4c3CCN1C(=O)[C@@H](CC(=O)NCCC1=CCCCC1)C[C@@H]2C(=O)N1CCN(C(=O)c2ccco2)CC1 | 28µM* | 7.9µM* | -5%[11.6 µM] | -7% | -10% | /
O=C(O)c1ccc(OC2CSC2)cc1 | -2% | ? | -12% | -2% | 20µM* | 6%
COc1ccc(CNC(=O)C[C@H]2C[C@H](C(=O)N3CCCCC3)[C@@]3(C)c4[nH]c5cc(-c6ccco6)ccc5c4CCN3C2=O)cc1OC | ? | 40µM* | -1% | ? | -16% | /
O=C(NCc1ccncc1)C(=O)NCc1ccncc1 | 0% | 61% | -1% | -2% | 7% | 1%
O=C1C=C(c2ccccc2)CC(c2cccs2)C1n1cnc([N+](=O)[O-])c1 (centres undefined) | -15% | -20% | -8% | -6% | ? | 50µM*
O=c1cc(-c2ccc(O)cc2)oc2cc(O)cc(O)c12 | 20µM*! | ? | -7% | ? | ? | -12%[57.1 µM]
CC1CCN(C(=S)c2ccc(O)cc2)CC1 | -5% | 27% | -16% | -5% | 15% | 29%
COc1ccc(Cl)cc1S(=O)(=O)n1c([N+](=O)[O-])cnc1C | 2% | 18% | 6% | 0% | -15% | -2%
CC(=C\c1ccco1)/C=C1/SC(=S)N(CC(=O)O)C1=O | ? | ? | -29% | -3% | 40µM* | 20µM*
CCOc1ccc(NC(=O)Nc2ccc3nsnc3c2)cc1 | -10% | 8% | 0% | -19% | -1% | 2%
CCCOc1c(Br)cc(C(=O)OCC(=O)NC2CC2)cc1OC | -7% | 12% | -4% | 3% | -15% | /
